Data published in PubChem BioAssay AID1159580 (chemical genetic matrix, 2015).
Hit rate of the full screen: of about 5,500 compounds, about 2,000 (36%) were called active. Inconclusive results (about 18%) are left out. Cut-off read from the data, not from the text of the source: active = normalized growth mostly below about 0.91 (no sharp cut-off); inconclusive = no clear call, values can overlap the other calls; inactive = mostly above about 0.92. This is one part of the list.

Experiment: chemical genetic growth profiling, strain panel (AID 1159580);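 note: tested at 20 µM; growth read once vehicle control cultures reached saturation at 30 °C; 1 = growth at the plate median or of vehicle wells; lower values mean less growth of the strain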
Conditions: S. cerevisiae deletion strains, growth OD
[1] = locus YAL013W, strain DEP1, active compounds read low
[2] = locus YJR075W, strain HOC1, active compounds read low
[3] = locus YMR263W, strain SAP30, active compounds read low
[4] = locus YNL153C, strain GIM3, active compounds read low
[5] = locus YNL322C, strain KRE1, active compounds read low
[6] = locus YPL055C, strain LGE1, active compounds read low
[7] = locus YDL101C, strain DUN1, active compounds read low
[8] = locus YHR030C, strain SLT2, active compounds read low

Measured: normalized growth

C[C@@H](NC(=O)/C(C#N)=C/c1ccc(O)c(O)c1)c1ccccc1
inactive: [1] 0.997 | locus YAL040C, strain CLN3, active compounds read low 0.993 | locus YCL061C, strain MRC1 (second series), active compounds read low 0.983 | locus YDR363W, strain ESC2, active compounds read low 1.01 | locus YER002W, strain NOP16, active compounds read low 0.998 | [2] 0.963 | [3] 1 | locus YMR307W, strain GAS1, active compounds read low 1.01 | [4] 0.978 | locus YNL175C, strain NOP13, active compounds read low 1 | locus YNL197C, strain WHI3, active compounds read low 1 | locus YNL224C, strain SQS1, active compounds read low 1.01 | [5] 1.01 | locus YOR083W, strain WHI5 (second series), active compounds read low 1.01 | [6] 0.932

CCCc1cc(=O)oc2c1c(C)nn2-c1ccccc1
active: [1] 0.932 | locus YEL061C, strain CIN8, active compounds read low 0.885 | [8] 0.432 | locus YHR087W, strain rtc3, active compounds read low 0.862 | [2] 0.869 | locus YLR039C, strain RIC1, active compounds read low 0.786 | locus YLR058C, strain SHM2 (second series), active compounds read low 0.923 | locus YLR085C, strain ARP6, active compounds read low 0.539 | locus YLR262C, strain YPT6, active compounds read low 0.744 | locus YMR219W, strain ESC1, active compounds read low 0.938 | [4] 0.864 | locus YNL298W, strain CLA4 (second series), active compounds read low 0.839 | locus YNR030W, strain Alg12, active compounds read low 0.875 | locus YOL006C, strain TOP1, active compounds read low 0.599 | [6] 0.799 | locus YPL241C, strain CIN2, active compounds read low 0.782 | locus YPR135W, strain CTF4, active compounds read low 0.552
inactive: locus YBR229C, strain ROT2, active compounds read low 0.94 | [7] 0.954 | locus YDL134C, strain PPH21, active compounds read low 0.938 | locus YDR150W, strain NUM1, active compounds read low 0.978 | locus YGR078C, strain PAC10, active compounds read low 0.935 | locus YJR043C, strain POL32, active compounds read low 0.998 | locus YML094W, strain GIM5, active compounds read low 0.921 | [3] 0.956 | [5] 0.944

Cc1nn(-c2cccc(Cl)c2)c2oc(=O)cc(C(F)(F)F)c12
inactive: locus YAR019C, strain CDC15, active compounds read low 0.977 | locus YBL105C, strain PKC1, active compounds read low 0.966 | locus YBR135W, strain CKS1, active compounds read low 0.975 | locus YBR136W, strain MEC1, active compounds read low 0.974 | locus YBR160W, strain CDC28, active compounds read low 0.974 | locus YDL017W, strain CDC7, active compounds read low 0.968 | locus YDL028C, strain MPS1, active compounds read low 0.979 | [7] 0.961 | locus YDL108W, strain KIN28, active compounds read low 0.968 | locus YDL132W, strain cdc53, active compounds read low 0.972 | locus YDR052C, strain DBF4, active compounds read low 0.96 | locus YDR054C, strain cdc34, active compounds read low 0.973 | locus YDR226W, strain ADK1, active compounds read low 0.962 | locus YFL009W, strain cdc4, active compounds read low 0.964 | locus YFL029C, strain CAK1, active compounds read low 0.976 | locus YFR003C, strain YPI1, active compounds read low 0.966 | locus YFR028C, strain CDC14, active compounds read low 0.971 | locus YHR205W, strain SCH9, active compounds read low 0.615 | locus YIL147C, strain SLN1, active compounds read low 0.976 | locus YJL128C, strain PBS2, active compounds read low 0.95 | locus YJR016C, strain ILV3, active compounds read low 0.976 | locus YKL101W, strain HSL1, active compounds read low 0.776 | locus YKL193C, strain SDS22, active compounds read low 0.975 | locus YMR001C, strain CDC5, active compounds read low 0.962 | locus YMR205C, strain PFK2 (second series), active compounds read low 0.78 | locus YMR277W, strain FCP1, active compounds read low 0.98 | locus YNL006W, strain LST8, active compounds read low 0.977 | locus YNL161W, strain CBK1, active compounds read low 0.968 | locus YNL207W, strain RIO2, active compounds read low 0.963 | locus YNL222W, strain SSU72, active compounds read low 0.975 | locus YOL078W, strain AVO1, active compounds read low 0.97 | locus YOR061W, strain CKA2, active compounds read low 0.681 | locus YOR329C, strain SCD5, active compounds read low 0.964 | locus YPL209C, strain IPL1, active compounds read low 0.972 | locus YPR025C, strain CCL1, active compounds read low 0.968 | locus YPR106W, strain ISR1, active compounds read low 0.979 | locus YPR111W, strain DBF20, active compounds read low 0.96 | strain NNK1, active compounds read low 0.978 | strain TSCII, active compounds read low 0.967
active: locus YDL214C, strain PRR2, active compounds read low 0.609 | locus YDR477W, strain SNF1, active compounds read low 0.566 | locus YER123W, strain YCK3, active compounds read low 0.342 | locus YER133W, strain GLC7, active compounds read low 0.48 | locus YFR019W, strain FAB1, active compounds read low 0.572 | locus YGR040W, strain KSS1, active compounds read low 0.654 | locus YGR052W, strain FMP48, active compounds read low 0.538 | locus YGR092W, strain DBF2, active compounds read low 0.367 | [8] 0.154 | locus YHR079C, strain IRE1, active compounds read low 0.231 | locus YHR082C, strain KSP1, active compounds read low 0.508 | locus YJL095W, strain BCK1, active compounds read low 0.359 | locus YJL157C, strain FAR1, active compounds read low 0.467 | locus YJR066W, strain TOR1 (second series), active compounds read low 0.552 | locus YJR066W, strain TOR1, active compounds read low 0.343 | locus YKL048C, strain ELM1, active compounds read low 0.753 | locus YKL067W, strain YNK1, active compounds read low 0.705 | locus YKL203C, strain TOR2, active compounds read low 0.614 | locus YLR113W, strain HOG1, active compounds read low 0.35 | locus YLR133W, strain CKI1, active compounds read low 0.545 | locus YLR403W, strain SFP1, active compounds read low 0.393 | locus YML070W, strain DAK1, active compounds read low 0.515 | locus YNL020C, strain ARK1, active compounds read low 0.574 | locus YNL183C, strain NPR1, active compounds read low 0.464 | locus YNL307C, strain MCK1 (second series), active compounds read low 0.536 | locus YOL136C, strain PFK27, active compounds read low 0.342 | locus YOR119C, strain RIO1, active compounds read low 0.544 | locus YOR231W, strain MKK1, active compounds read low 0.501 | locus YPL031C, strain PHO85, active compounds read low 0.535 | locus YPL153C, strain RAD53, active compounds read low 0.6 | locus YPL204W, strain HRR25, active compounds read low 0.469 | locus YPL256C, strain CLN2, active compounds read low 0.201
